Measurements: PubChem BioAssay (NCI)
Compounds without any hit were thinned out: in the full panel of roughly 83,000, 20% have a hit.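 Single-dose data. Exposure time 48 hours. Values below 10 considered active.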 A number with no mark means an inactive call. The source made the active and inactive calls.

tested on: HL-60(TB) leukemia; assay: NCI-60 one-dose screen, 48 h (100 = growth as untreated, 0 = no growth, -100 = all killed); conditions: 10 µM unless noted

| Structure (SMILES) | growth |
| --- | --- |
| O=CN1N=C(c2cccc(Nc3ccnc4cc(Cl)ccc34)c2)CC1c1ccc(Cl)cc1 (stereo not given) | -4.94% (active) |
| CNc1ccc(-c2cc(=O)oc3ccc(Cl)cc23)cc1 | -13.5% (active) |
| CC1OC2CC(=O)OC2C2=C1C(=O)c1c(O)c3c(c(O)c1C2=O)C1CC(O)C3(O)C(C)O1 (stereo not given) | -26.7% (active) |
| COc1cc(-c2ccc3cc(OC)c(OC)c(OC)c3c2)cc(OC)c1OC | 67.4% |
| O=CN/N=C/c1ccc(Cl)c([N+](=O)[O-])c1 | 11.1% |
| Cc1nn(CCO)c(C)c1N=[N+]([O-])c1c(C)nn(CCO)c1C | -45.8% (active) |
| C/C(Cc1ccc(Cl)cc1)=C(/c1ccc(Cl)cc1)c1ccc(OCCN2CCCC2)cc1 | 54.7% |
| COc1ccc(-c2cc(-c3ccccc3)nc(N3CCN(CCNc4ccnc5cc(Cl)ccc45)CC3)n2)cc1 | -39.8% (active) |
| N=C1/C(=C2\NC3C=CC=CC3S2)C(c2ccc(Cl)cc2)C2C(=O)N(c3ccccc3)C(=S)N12 (stereo not given) | 100% |
| CCNc1ccc(-c2nc3ccccc3n3cccc23)cc1 | 86% |
| NC(=S)N/N=C(/CCN1CCCC1)CC(C1=C(O)C2=CCCCC2OC1=O)c1ccccc1 (stereo not given) | 72.9% |
| CC(CN(C)C)Oc1ccc(OC(C)CN(C)C)c2c1C(=O)c1ccccc1C2=O (stereo not given) | 39.2% |
| C=C1C(=O)O[C@H]2[C@H]1CC/C(CNC(=O)c1c[nH]c3ccc(F)cc13)=C\CC[C@@]1(C)O[C@@H]21 | -35% (active) |
| COc1cccc2nc3n(c12)C(c1c(F)cccc1F)SC3 (stereo not given) | 70.3% |
| N#Cc1cccc(NC(=O)c2cc(-c3ccc(F)cc3F)ccc2O)c1 | -19.1% (active) |
| COc1ccc2nc(-c3ccc(-c4noc(-c5cc(OC)c(OC)c(OC)c5)n4)cc3)[nH]c2c1 | 74.4% |
| COc1cccc2c1C(=O)c1c(O)c3c(c(O)c1C2=O)C[C@@](O)(/C(C)=N/NC(=O)c1cccc([N+](=O)[O-])c1)C[C@@H]3OC1CC(N)C(O)C(C)O1 (stereo not given in full) | -45.1% (active) |
| Cc1cc(NS(=O)(=O)c2ccc(NC(=O)COc3ccc(-c4cc5ccccc5[nH]4)cc3)cc2)no1 | 7.86% (active) |
| CC(C)(C)n1cc(-c2ccnc(NCCCNS(=O)(=O)c3cccc(F)c3)c2)c(-c2cccc(O)c2)n1 | 35.4% |
| CC(C)(C)CC(C)(C)c1ccc(OCCSC(=N)N)cc1 | 22.2% |

| Structure (SMILES) | growth |
| --- | --- |
| Cc1cc(C)cc(Nc2cc(C)nc3nc(C(F)(F)F)nn23)c1 | 15.4% |
| C#Cc1cccc(NC(=O)Nc2ccccc2NC(=O)CCl)c1 | 16.8% [8.25 µM] |
| O=c1c2ccccc2[nH]n1Cc1ccc2c(c1)OCO2 | 98.4% |
| O=C(NCc1ccc(Cn2c(=O)sn(-c3ccccc3)c2=O)cc1)OCc1ccc2c(Br)cc(Br)c(O)c2n1 | -41.3% (active) |
| CC(C)(C)c1ccc(S(=O)(=O)O)s1 | 82.5% |
| COC(=O)C1=CCC(n2cnc3c(N)ncnc32)O1 (stereo not given) | 94% |
| COc1ccc(OC2=CC(=O)c3ccc(C)nc3C2=O)cc1 | 52.1% |
| Nn1c(CN2CCN(c3cc4c(cc3F)c(=O)c(C(=O)O)cn4C3CC3)CC2)n[nH]c1=S | 101% |
| O=S(=O)(NCCNc1nccc(-c2c(-c3ccc(O)cc3)nc3sccn23)n1)c1cccc2ccccc12 | 90.3% |
| N#Cc1c(-c2ccc(Cl)cc2)csc1NC(=O)Nc1cccc(C(F)(F)F)c1 | -13% (active) |
| COc1cc(C2CC(=O)Nc3c2cnn3Cc2ccco2)cc2c1OCCO2 (stereo not given) | 25.6% |
| CCOP1(=O)CC(C)=C(Cl)C(P(=O)(O)O)C1 (stereo not given) | 11.5% |
| NC(=O)c1ncn([C@@H]2O[C@H](CO)[C@@H](O)[C@H]2O)n1 | 109% |
| NCCCNc1nc2ccc(Cl)cc2c2c(=O)c3cc(F)ccc3sc12 | 34.9% |
| CN1C(=O)N(C)[C@H]2NC(NN)=N[C@H]21 | 102% |
| O=C(Nc1cc([N+](=O)[O-])c2[nH]c(=O)c3ccccc3c2c1)C(F)(F)F | 94.4% |
| O=c1oc2ccc(Br)cc2c(=O)n1-c1ccc(Br)cc1F | -39.1% (active) |
| COc1cc(/C=C/C(=O)c2c(-c3ccc(Cl)cc3)nc3sc(C)nn23)cc(OC)c1OC | 50.6% |
| CCOC(=O)c1c(/N=C2\SC(=O)/C(=C\C(=O)OC)N2NC)sc2c1CCN(C(=O)OCC)C2 | 108% |
| O=C(Oc1ccccc1)c1ccccc1Cl | 76.4% |
